Screening data from PubChem BioAssay.
Shown are actives, neighbours in structure and some others; about 1.6% of the full set was active somewhere.
KCNQ2 block: KCNQ2 (rat) channel inhibition. O88943. CHO-K1 KCNQ2, FluxOR thallium flux, 20 min; active compounds read low. B-score at 10 µM. actives 1.1% (n = 310,000). AID 2156;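 active = fluorescence ratio B-score at most minus 3 library SDs, with starting brightness B-score within 2 library SDs, cut at about -5.5 in these data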
Target sequence (O88943 whole entry, looked up): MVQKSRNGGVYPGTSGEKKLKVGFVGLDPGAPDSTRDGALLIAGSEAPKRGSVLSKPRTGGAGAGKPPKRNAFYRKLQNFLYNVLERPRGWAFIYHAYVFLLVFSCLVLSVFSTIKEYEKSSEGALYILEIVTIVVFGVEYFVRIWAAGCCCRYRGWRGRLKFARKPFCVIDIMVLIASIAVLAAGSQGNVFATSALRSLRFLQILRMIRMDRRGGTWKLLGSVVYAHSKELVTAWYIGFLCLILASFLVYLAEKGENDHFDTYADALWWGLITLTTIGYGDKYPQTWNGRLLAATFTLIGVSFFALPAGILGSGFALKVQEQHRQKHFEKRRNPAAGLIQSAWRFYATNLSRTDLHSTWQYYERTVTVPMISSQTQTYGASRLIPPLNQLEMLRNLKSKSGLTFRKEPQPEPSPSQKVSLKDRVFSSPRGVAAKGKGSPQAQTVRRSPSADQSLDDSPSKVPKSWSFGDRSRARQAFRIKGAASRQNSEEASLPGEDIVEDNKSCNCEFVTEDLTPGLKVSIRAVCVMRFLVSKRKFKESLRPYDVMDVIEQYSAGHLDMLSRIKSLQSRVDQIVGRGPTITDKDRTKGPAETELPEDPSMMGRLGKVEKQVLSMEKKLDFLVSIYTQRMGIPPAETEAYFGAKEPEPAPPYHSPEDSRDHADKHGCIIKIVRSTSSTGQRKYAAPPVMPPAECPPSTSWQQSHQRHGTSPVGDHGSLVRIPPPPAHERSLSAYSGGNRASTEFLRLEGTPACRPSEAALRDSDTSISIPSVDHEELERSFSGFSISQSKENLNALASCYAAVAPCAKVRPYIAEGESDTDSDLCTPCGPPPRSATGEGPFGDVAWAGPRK
KCNQ2 enhance: potentiators of rat KCNQ2 potassium channel | B-score at 10 µM | O88943 | actives 0.54% (n = 310,000) | CHO-K1 KCNQ2, FluxOR thallium flux fluorescence; active compounds read high | AID 2239;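 active = fluorescence ratio B-score at least 3 SD of library B-scores, with initial fluorescence B-score within 3 of them, cut at about 5.3 in these data; same plate scores as AID 2156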;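 note: B-score of peak minus minimum over baseline fluorescence ratio after K+ and Tl+ stimulus; positive B-score means potentiation of KCNQ2 with more thallium influx and brighter signal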
Hits are given with their value; i = inactive; nt = no result shown.

SMILES	KCNQ2 block	KCNQ2 enhance
Cc1ccc(C)c(NC(=O)c2cc([N+](=O)[O-])cc([N+](=O)[O-])c2)c1	i	nt
O=C1CC(Cc2ccccc2)C(=O)N1CCCn1ccnc1 (stereo not given)	i	nt
COc1ccc(C2Nc3ccccc3C(=O)N2Cc2ccco2)cc1COc1ccc([N+](=O)[O-])cc1 (stereo not given)	-6.79	i
O=C(O)c1ccc2nc(-c3ccco3)c(-c3ccco3)nc2c1	i	nt
CCC(NC(=O)NCc1cccnc1)(C(F)(F)F)C(F)(F)F	i	i
Cc1ccc(N(Cc2ccco2)C(=O)c2ccc(N3CCCCC3)c([N+](=O)[O-])c2)cc1	-7.1	i
COc1ccc(C(=O)NCCCn2cccn2)cc1OC1CCN(C(C)=O)CC1	i	i
CN(C)C(=O)CSc1nnc(-c2ccc(S(=O)(=O)N3CCCC3)cc2)n1C	i	i
CCc1ccccc1Nc1nc(N)nc(CSCC(=O)Nc2ccc(C)c(C)c2)n1	i	19
CN(C)CC/C=C1/c2ccccc2Sc2c(O)cc(Cl)cc21	i	nt
CCN(CC)CC(O)CN(c1ccccc1)S(=O)(=O)c1ccc2ccccc2c1 (stereo not given)	i	i
Cc1ccc(Nc2cc(C)nc(NCc3ccccc3)n2)cc1	i	nt
Cc1ccc(CN2CCN(/N=C/c3sccc3C)CC2)c(C)c1	i	nt
O=C(COc1ccccc1F)N1CCCc2ccccc21	i	i
Cc1cccc(N2CCN(C(=O)c3cc4c(=O)n(C)c5ccccc5c4n3C)CC2C)c1 (stereo not given)	-6.1	i
COc1ccc(CNC(=S)Nc2ccccc2Cl)cc1	i	i
N#Cc1nc(Cc2cccc3ccccc23)oc1NCCCn1ccnc1	i	i
Cc1onc(C(=O)NC2CCCCC2)c1[N+](=O)[O-]	i	nt
O=C(NCCC1=CCCCC1)C1CCN(C(=O)Cc2ccccc2)CC1	i	i
C[C@@H](O)C1NC(=O)[C@H](CCCCN)NC(=O)c2cc([N+](=O)[O-])cc(I)c2OCC[C@@H](C(N)=O)NC1=O (stereo not given in full)	i	i
c1ccc2c(Nc3nc4c(s3)CCCC4)cccc2c1	-7.4	i
O=C(NCCc1cn2ccccc2n1)c1cc(COc2ccc3ncccc3c2)on1	-6.04	i
Cc1cccnc1Nc1nc(-c2ccccc2)cs1	-7.8	i
COC(=O)c1ccc(OC)c(CSc2nnc(COc3cccc(C)c3)o2)c1	-6.1	i
O=C(Nc1ccccc1O)C(c1ccccc1)c1ccccc1	-6.5	i
SMILES	KCNQ2 block	KCNQ2 enhance
NS(=O)(=O)c1ccc(NC(=O)COC(=O)COc2ccc(Cl)cc2)cc1	i	nt
Cc1nc(NC(=O)c2cccc(Cl)c2)sc1C(=O)N1CCCCC1	-7.47	i
CCNc1ccc(Br)cc(C(=O)/C=C/c2ccc(Cl)cc2Cl)c1=O	-5.8	i
CCC(NC(=O)N(Cc1ccccc1)Cc1ccc2c(c1)OCO2)(C(F)(F)F)C(F)(F)F	-8.1	i
Cc1ccccc1CN(CC(=O)Nc1cccc([N+](=O)[O-])c1)S(=O)(=O)c1ccc(Cl)cc1	-6.64	i
Clc1ccccc1OCCCn1ccnc1	i	i
N[C@H]1CONC1=O	i	i
CC1=CC(C)(C)[N+](C)=CN1c1ccccc1	i	i
CCOC(=O)N1CCN(S(=O)(=O)c2cc(OCC(=O)NC3CCCCC3)c(C)cc2Cl)CC1	i	i
Nc1ccc(C(=O)Nc2cccc(N)c2)cc1	i	i
CN(C)S(=O)(=O)c1cccc(NC(=O)c2ccc3c(c2)OCCO3)c1	i	i
CCC(=O)c1ccc(OCC(O)CN(CCc2ccccc2)Cc2ccccc2)cc1 (stereo not given)	-7.56	i
Cc1ccc(/C=C/C(=O)NC(C)c2ccccc2)cc1 (stereo not given)	i	i
Cc1cccc(COCC(Cc2ccccc2)N2CCN(C(=O)c3cccc(C)c3)CCC2=O)c1 (stereo not given)	-5.8	i
C=CCn1c(=O)c(C(=O)Nc2ccccc2C)c(O)c2ccccc21	-6.1	i
O=C(NCC1CCCO1)c1cc2nc(-c3ccco3)cc(C(F)(F)Cl)n2n1 (stereo not given)	i	i
CN(C)c1ccc(NC(=O)CCN2CCN(c3ccccn3)CC2)cc1	i	nt
CCOc1ccccc1NC(=O)C(NCC1CCCCC1)c1ccccc1 (stereo not given)	-5.8	i
Cc1[nH]n(-c2ccccc2)c(=O)c1C(=O)c1ccccc1	i	nt
Cc1ccc(S(=O)(=O)n2c(C)nc3ccccc32)cc1	-7.3	i
COc1ccc(CNCCNC(=O)c2cccs2)c(OC)c1OC	i	i
CNC(=S)Nc1sc2c(c1C(=O)OC)CCC2	i	5.6
CCC1(c2ccccc2)NC(=S)N(c2ccc(C)cc2)N1 (stereo not given)	i	13
CC(CC(=O)NCc1ccc(F)cc1)c1ccccc1 (stereo not given)	i	i
COc1ccc(OC)c(S(=O)(=O)NC(N)=NCCc2ccccc2OC)c1	i	nt
SMILES	KCNQ2 block	KCNQ2 enhance
CC(C)CCOc1ccc(C(=O)NN2C(=O)NC3(CCCCC3)C2=O)cc1	i	nt
Cc1ccc(C(C(=O)NCc2ccc(F)cc2)N(C(=O)c2csnn2)C2CC2)cc1 (stereo not given)	i	nt
COc1ccc(CCNCC(=O)Nc2ccccc2C(F)(F)F)cc1	i	nt
Cc1nn2c(N3CCN(C)CC3)cc(C(C)(C)C)nc2c1-c1ccccc1	i	nt
COC(CNC(=O)CCc1c(C)nc2c(c(C)nn2-c2ccc(C)cc2)c1C)OC	i	i
COc1cccc(-n2c(SCc3cc(=O)oc4cc(O)c(O)cc34)nc3ccccc3c2=O)c1	-6.11	i
CCOC(=O)c1c(C=O)c(C)n(Cc2ccc(C)cc2)c1C	i	nt
CCc1nnc2c(N(C)S(=O)(=O)c3ccc(C)cc3)nc3ccccc3n12	i	i
COc1ccc(OC)c(CCNC(=O)c2ccc3c(c2)N(Cc2ccc(F)cc2)CCS3)c1	i	nt
COc1ccc(S(=O)(=O)n2nc(OC(=O)c3cccs3)cc2NC(=O)c2cccs2)cc1	i	i
CCCc1cc(=O)[nH]c(SCC(=O)N(CC)c2c(N)n(Cc3ccccc3)c(=O)[nH]c2=O)n1	i	nt
O/N=C/c1ccc2ccccc2n1	i	nt
COc1ccc(C[C@H]2CN3C(=NC[C@@H]3Cc3ccccc3)N2CCNC(=O)c2ccc(C)c(Br)c2)cc1	-5.8	i
COCCNC(=O)/C(C#N)=C/c1ccc(O)cc1	i	i
O=C(Cc1c(F)cccc1Cl)Nc1ccccc1N1CCCCC1	i	nt
O=C(COc1ccc2c(c1)OCO2)Nc1ccccc1F	i	nt
CC(c1ccco1)N(C(=O)COc1ccc(Cl)cc1Cl)c1ccccn1 (stereo not given)	-10.9	i
CCOC(=O)C1=C(C)N(c2ccccc2)C(=O)/C1=C\c1cccs1	i	nt
Cc1nc2c(C(=O)NCc3ccccc3Cl)c[nH]n2c(=O)c1Cl	i	nt
COc1ccc2c(c1)C(C)(CCN)C(=O)N2C (stereo not given)	i	nt
Cc1ccc(S(=O)(=O)N2Cc3ccccc3CC2C(=O)Nc2ccc3c(c2)OCO3)cc1 (stereo not given)	-5.64	i
COc1ccccc1N1CCN(C2CCCN(C(=O)CCN3CCCCO3)C2)CC1 (stereo not given)	i	i
